Laboratory results published in PubChem BioAssay (NCATS).
Records with an inconclusive call do not appear. Activity calls are given as the source filed them. Unless noted, calls come from the whole dose curve; as a rule, active = well fitted curve in the direction sought with a large enough effect; inconclusive = small, poorly fitted or top-dose-only effect, or another doubt; inactive = no such curve, though single readings can be large; an effect the other way counts as inactive or inconclusive.

Key:
[1] = NS1 protein of Zika virus - qHTS assay to identify small molecule inhibitors in human HEK 293 cells (AID 1347053); note: series mostly up to about 46 µM; nearly all actives have a fitted effect of over 55% in size
Outline: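 In this cell-based screen, HEK 293 cultures received compound for one hour before Zika MR766 at MOI = 0.5. NS1 was quantified 24 hours later by TR-FRET, normalized to virus-free wells and infected wells.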

[2] = qHTS of pediatric cancer cell lines to identify multiple opportunities for drug repurposing: Primary screen for TC32 cells (AID 1347089); note: nearly all actives have a fitted effect of over 60% in size
Outline: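 Measured quantity: luminescence from CellTiter-Glo, reflecting metabolically active TC32 cells following 48 h of compound. Curves came straight from multi-point titrations, with 8 or 11 points in primary and 11 in confirmatory screening.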

[3] = qHTS of pediatric cancer cell lines to identify multiple opportunities for drug repurposing: Primary screen for DAOY cells (AID 1347090); note: series mostly up to about 46 µM; nearly all actives have a fitted effect of over 55% in size
Outline: (§1)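 Viability measured as metabolically active cells via CellTiter-Glo luminescence following 48 hours of compound exposure, 11-point dilutions in confirmatory testing. 500-1,000 cells/well plated 5 hours before dosing; controls were DMSO and 2.3 µM bortezomib.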

[4] = qHTS of pediatric cancer cell lines to identify multiple opportunities for drug repurposing: Primary screen for SJ-GBM2 cells (AID 1347091)
Outline: as §1

[5] = qHTS of pediatric cancer cell lines to identify multiple opportunities for drug repurposing: Primary screen for A673 cells (AID 1347092); note: nearly all actives have a fitted effect of over 45% in size
Outline: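 Cells are plated, rested 5 h, dosed by pintool, incubated 48 h, then lysed with CellTiter-Glo and read by luminescence. DMSO is the neutral control; bortezomib at 2.3 uM final is the positive control.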

[6] = qHTS of pediatric cancer cell lines to identify multiple opportunities for drug repurposing: Primary screen for SK-N-MC cells (AID 1347093); note: series mostly up to about 46 µM
Outline: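 Metabolically active cells were quantified by ATP-dependent luminescence (CellTiter-Glo, 15 min at room temperature) following 48 h treatment. Cells had been plated at 500-1,000 per well and settled for 5 h beforehand.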

[7] = qHTS of pediatric cancer cell lines to identify multiple opportunities for drug repurposing: Primary screen for BT-37 cells (AID 1347094); note: series mostly up to about 57 µM
Outline: (§2)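 500-1,000 cells/well; 5 h pre-incubation 37 °C/5% CO2; compound pinned; 48 h; CellTiter-Glo, 15 min RT; luminescence. MIPE 11-pt from 0.78 nM, NPC 8-pt from 0.59 nM final. Bortezomib 2.3 µM final as positive control.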

[8] = qHTS of pediatric cancer cell lines to identify multiple opportunities for drug repurposing: Primary screen for NB-EBc1 cells (AID 1347095)
Outline: as §2

[9] = qHTS of pediatric cancer cell lines to identify multiple opportunities for drug repurposing: Primary screen for U-2 OS cells (AID 1347096); note: nearly all actives have a fitted effect of over 50% in size
Outline: (§3)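 Viability after 48 h compound treatment at 37C, 500-1,000 cells/well, read as ATP luminescence with CellTiter-Glo. Primary screens used 11-point (MIPE, 0.78 nM-46 µM) or 8-point (NPC, 0.59 nM-46 µM) final concentrations; follow-up screens used 11-point dilutions.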

[10] = qHTS of pediatric cancer cell lines to identify multiple opportunities for drug repurposing: Primary screen for Saos-2 cells (AID 1347097); note: nearly all actives have a fitted effect of over 40% in size
Outline: as §2

[11] = qHTS of pediatric cancer cell lines to identify multiple opportunities for drug repurposing: Primary screen for SK-N-SH cells (AID 1347098);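 note: DMSO served as neutral control and bortezomib at 2.3 µM as positive control; nearly all actives have a fitted effect of over 65% in size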
Outline: (§4)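 Cells (500-1,000/well) rested 5 h, then received compounds for 48 h; metabolically active cells were measured by CellTiter-Glo luminescence. Final concentrations spanned up to 46 µM (MIPE, 11-point) or 0.59 nM-46 µM (NPC, 8-point) in primary screens, 11-point in follow-ups.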

[12] = qHTS of pediatric cancer cell lines to identify multiple opportunities for drug repurposing: Primary screen for NB1643 cells (AID 1347099); note: nearly all actives have a fitted effect of over 50% in size
Outline: as §2

[13] = qHTS of pediatric cancer cell lines to identify multiple opportunities for drug repurposing: Primary screen for LAN-5 cells (AID 1347100)
Outline: as §3

[14] = qHTS of pediatric cancer cell lines to identify multiple opportunities for drug repurposing: Primary screen for BT-12 cells (AID 1347101); note: nearly all actives have a fitted effect of over 25% in size
Outline: as §4

[15] = target: Atrial natriuretic peptide receptor 1 (Homo sapiens) (UniProt P16066); test: Natriuretic polypeptide receptor (hNpr1) antagonism - Pilot screen (AID 1347049; calls by dose curve;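 note: agonist-evoked cGMP luminescence read 20 min after hNppA addition; series mostly up to about 58 µM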)
Outline: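 cGMP-sensor HEK293/hNpr1 cells, 1500/well, plated overnight at 37C. 2% GloSensor reagent, 2 h RT. Compound (23 nL pin transfer) 30 min RT, baseline luminescence pre-read. 0.1 nM hNppA, 20 min RT, post-read.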

[16] = target: Atrial natriuretic peptide receptor 2 (Homo sapiens) (UniProt P20594); test: Natriuretic polypeptide receptor (hNpr2) antagonism - Pilot subtype selectivity assay (AID 1347050; calls by dose curve)
Outline: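 Luminescence from a genetically encoded cGMP luciferase biosensor in hNpr2-expressing HEK293 cells is read before and 20 min after adding 1 nM hNppC. Test compounds, in interplate 1:5 titrations, are added 30-50 min ahead of the agonist.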

[17] = target: T1, Tyrosine-protein phosphatase non-receptor type substrate 1 (Homo sapiens) + Leukocyte surface antigen CD47 (Homo sapiens) (UniProt P78324+Q08722); test: CD47-SIRPalpha protein protein interaction - LANCE assay qHTS validation (AID 1347057; active = well fitted curve in the direction sought with a large enough effect in the signal ratio, with a control signal flat, not every such curve was filed as active; the % refers to the signal ratio; note: series mostly up to about 38 µM)
Outline: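 Inhibition of soluble CD47/SIRPalpha ectodomain association by titrated compounds, measured as 665/615 nm time-resolved FRET ratio after sequential 30 min room-temperature incubations.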

[18] = target: T1, Tyrosine-protein phosphatase non-receptor type substrate 1 (Homo sapiens) + Leukocyte surface antigen CD47 (Homo sapiens); test: CD47-SIRPalpha protein protein interaction - Alpha assay qHTS validation (AID 1347059);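 note: bead proximity luminescence from CD47 binding SIRPalpha after compound preincubation with SIRPalpha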
Outline: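 SIRPalpha-biotin 25 nM + cpd, 30 min RT, dark; add CD47-His 12.5 nM, 30 min; add Ni-NTA/SAV beads 10 ug/mL, 30 min; AlphaScreen. Buffer PBS pH 7.4 + 0.05% IGEPAL CA-630. Non-biotinylated SIRPalpha as control inhibitor.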

[19] = target: Parathyroid hormone/parathyroid hormone-related peptide receptor (Homo sapiens) (UniProt Q03431); test: qHTS for PTHR1 Agonists: Optimization Screen against the NCGC LOPAC library (AID 1347079);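 note: GloSensor cAMP luminescence in HEK-293 GP2 cells expressing human PTHR1 with IBMX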
Outline: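 HEK-293 GP2 cells, PTHR1 + GloSensor cAMP; 3000 cells/well, o/n. Luciferin + IBMX 0.5mM each (stock), 1 hr 37C. Cpd titration, 1 hr 37C. Lum after 15 min RT. Ctrl M-PTH(1-15) top 10uM.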

Measured: Potency

T1 sequence (P78324 whole entry, looked up, the tested form may be a part): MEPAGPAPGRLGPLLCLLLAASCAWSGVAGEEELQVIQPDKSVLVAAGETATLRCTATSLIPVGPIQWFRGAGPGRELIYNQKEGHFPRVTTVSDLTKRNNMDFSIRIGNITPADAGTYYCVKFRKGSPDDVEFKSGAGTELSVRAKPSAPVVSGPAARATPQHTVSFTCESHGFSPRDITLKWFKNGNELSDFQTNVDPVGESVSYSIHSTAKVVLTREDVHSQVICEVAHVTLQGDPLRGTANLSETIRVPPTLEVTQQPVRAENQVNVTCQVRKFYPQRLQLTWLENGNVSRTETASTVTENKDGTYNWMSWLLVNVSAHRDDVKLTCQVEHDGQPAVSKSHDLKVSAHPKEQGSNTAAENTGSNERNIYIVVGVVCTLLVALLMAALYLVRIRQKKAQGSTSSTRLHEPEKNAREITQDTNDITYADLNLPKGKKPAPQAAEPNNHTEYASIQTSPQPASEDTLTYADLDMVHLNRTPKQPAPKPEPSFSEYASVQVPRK
T1 sequence (Q08722 whole entry, looked up, the tested form may be a part): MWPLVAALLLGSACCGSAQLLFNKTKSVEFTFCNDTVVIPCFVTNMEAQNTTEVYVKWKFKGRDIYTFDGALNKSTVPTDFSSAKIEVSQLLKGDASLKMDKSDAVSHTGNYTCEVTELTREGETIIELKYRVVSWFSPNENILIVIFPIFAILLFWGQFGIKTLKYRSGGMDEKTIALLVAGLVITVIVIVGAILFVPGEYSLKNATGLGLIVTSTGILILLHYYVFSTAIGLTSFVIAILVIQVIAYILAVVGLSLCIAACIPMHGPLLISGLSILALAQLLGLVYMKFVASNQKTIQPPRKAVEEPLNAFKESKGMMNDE
Sequence of Atrial natriuretic peptide receptor 2 (Homo sapiens) (P20594 whole entry, looked up): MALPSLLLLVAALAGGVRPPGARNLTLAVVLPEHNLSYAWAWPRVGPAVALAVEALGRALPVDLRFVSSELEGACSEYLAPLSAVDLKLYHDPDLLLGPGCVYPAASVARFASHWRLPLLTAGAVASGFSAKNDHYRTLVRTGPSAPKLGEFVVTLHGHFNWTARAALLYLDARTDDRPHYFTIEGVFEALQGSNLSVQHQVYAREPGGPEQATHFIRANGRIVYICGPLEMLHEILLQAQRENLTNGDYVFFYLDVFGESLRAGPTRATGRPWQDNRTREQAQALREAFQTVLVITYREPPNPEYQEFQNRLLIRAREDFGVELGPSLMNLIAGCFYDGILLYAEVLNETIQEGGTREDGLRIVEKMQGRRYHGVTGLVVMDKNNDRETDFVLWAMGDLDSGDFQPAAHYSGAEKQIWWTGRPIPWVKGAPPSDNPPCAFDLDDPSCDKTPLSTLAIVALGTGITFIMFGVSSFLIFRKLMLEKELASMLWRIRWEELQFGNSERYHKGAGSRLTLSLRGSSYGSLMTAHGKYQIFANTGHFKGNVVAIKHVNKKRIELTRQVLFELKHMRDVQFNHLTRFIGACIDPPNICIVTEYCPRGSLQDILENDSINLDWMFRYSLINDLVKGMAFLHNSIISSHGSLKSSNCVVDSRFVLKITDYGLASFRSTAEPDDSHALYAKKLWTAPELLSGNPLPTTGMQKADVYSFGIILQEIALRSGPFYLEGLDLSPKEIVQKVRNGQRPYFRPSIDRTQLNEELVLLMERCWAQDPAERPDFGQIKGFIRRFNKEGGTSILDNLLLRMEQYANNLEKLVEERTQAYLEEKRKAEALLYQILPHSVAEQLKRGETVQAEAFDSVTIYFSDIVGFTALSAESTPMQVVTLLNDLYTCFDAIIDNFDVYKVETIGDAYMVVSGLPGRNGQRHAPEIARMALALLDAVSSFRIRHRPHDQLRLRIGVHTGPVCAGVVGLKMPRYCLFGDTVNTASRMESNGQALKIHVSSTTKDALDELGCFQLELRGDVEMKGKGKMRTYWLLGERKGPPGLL
Sequence of Parathyroid hormone/parathyroid hormone-related peptide receptor (Homo sapiens) (Q03431 whole entry, looked up): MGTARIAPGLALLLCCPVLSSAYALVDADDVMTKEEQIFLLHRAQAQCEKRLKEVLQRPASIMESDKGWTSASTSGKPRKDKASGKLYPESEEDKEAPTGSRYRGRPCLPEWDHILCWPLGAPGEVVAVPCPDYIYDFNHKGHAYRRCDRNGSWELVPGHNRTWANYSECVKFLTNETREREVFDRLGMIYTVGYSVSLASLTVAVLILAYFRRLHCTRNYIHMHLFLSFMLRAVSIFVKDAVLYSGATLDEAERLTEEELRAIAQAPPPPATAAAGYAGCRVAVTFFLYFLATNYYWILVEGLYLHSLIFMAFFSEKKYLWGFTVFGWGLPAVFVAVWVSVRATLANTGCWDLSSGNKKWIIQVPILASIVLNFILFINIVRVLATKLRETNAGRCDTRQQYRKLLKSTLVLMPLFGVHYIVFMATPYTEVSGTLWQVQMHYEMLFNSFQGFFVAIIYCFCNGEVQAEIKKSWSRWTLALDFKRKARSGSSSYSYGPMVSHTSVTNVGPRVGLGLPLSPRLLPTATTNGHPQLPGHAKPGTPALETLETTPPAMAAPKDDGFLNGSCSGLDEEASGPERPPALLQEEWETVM
Sequence of Atrial natriuretic peptide receptor 1 (Homo sapiens) (P16066 whole entry, looked up): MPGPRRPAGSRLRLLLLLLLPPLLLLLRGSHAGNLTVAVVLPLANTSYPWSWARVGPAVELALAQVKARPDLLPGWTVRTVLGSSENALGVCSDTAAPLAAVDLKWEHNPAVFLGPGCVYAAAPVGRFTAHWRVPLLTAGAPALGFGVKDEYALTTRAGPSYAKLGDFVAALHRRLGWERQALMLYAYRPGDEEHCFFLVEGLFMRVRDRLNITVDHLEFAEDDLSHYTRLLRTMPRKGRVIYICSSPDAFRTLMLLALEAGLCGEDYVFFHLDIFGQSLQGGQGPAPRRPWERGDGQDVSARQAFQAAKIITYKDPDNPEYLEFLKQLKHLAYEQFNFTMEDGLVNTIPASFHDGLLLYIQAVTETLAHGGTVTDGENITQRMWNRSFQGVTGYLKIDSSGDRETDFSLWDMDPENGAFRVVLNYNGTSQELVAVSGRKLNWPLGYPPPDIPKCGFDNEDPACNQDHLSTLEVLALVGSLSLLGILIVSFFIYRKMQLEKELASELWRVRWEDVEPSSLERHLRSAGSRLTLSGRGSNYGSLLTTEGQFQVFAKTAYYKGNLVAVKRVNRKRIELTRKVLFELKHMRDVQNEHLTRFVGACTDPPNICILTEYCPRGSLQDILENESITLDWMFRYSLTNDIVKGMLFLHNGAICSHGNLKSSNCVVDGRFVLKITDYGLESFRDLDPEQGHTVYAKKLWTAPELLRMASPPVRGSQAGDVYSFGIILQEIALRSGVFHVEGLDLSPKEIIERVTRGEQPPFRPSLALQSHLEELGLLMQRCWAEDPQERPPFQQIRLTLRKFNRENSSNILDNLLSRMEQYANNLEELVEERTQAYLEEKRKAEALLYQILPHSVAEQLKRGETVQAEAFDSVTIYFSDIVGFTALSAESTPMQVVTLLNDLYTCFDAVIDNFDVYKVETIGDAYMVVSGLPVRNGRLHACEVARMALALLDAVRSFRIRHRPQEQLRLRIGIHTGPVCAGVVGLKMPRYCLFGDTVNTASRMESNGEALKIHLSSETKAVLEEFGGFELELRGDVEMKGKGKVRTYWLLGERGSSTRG

CC(=O)N[C@@H](CCC(=O)O)C(=O)O
not listed: [15] | [16] | [17] | [18] | [19]
inactive: all other assays above

CCCCCCCCCCCCCCCC(=O)O
not listed: [14] | [15] | [16] | [17] | [18] | [19]
inactive: all other assays above

Cc1cc(NS(=O)(=O)c2ccc(N)cc2)nc(C)n1
not listed: [15] | [16] | [17] | [18] | [19]
inactive: all other assays above

CCN1CCN(C(=O)N[C@@H](C(=O)N[C@@H]2C(=O)N3C(C(=O)O)=C(CSc4nnnn4C)CS[C@H]23)c2ccc(O)cc2)C(=O)C1=O
not listed: [15] | [16] | [17] | [18] | [19]
inactive: all other assays above

CC(=O)O[C@H]1C[C@@H]2CC[C@@H]3[C@H](CC[C@@]4(C)[C@H]3C[C@H]([N+]3(C)CCCCC3)[C@@H]4OC(C)=O)[C@@]2(C)C[C@@H]1N1CCCCC1
not listed: [14] | [15] | [16] | [17] | [18] | [19]
inactive: all other assays above

Oc1ccccc1C=NCc1ccccc1
not listed: [15] | [16] | [17] | [18] | [19]
inactive: all other assays above

COP(=O)(OC)OC(c1ccc(Cl)cc1)P(=O)(OC)OC (configuration not stated)
not listed: [15] | [16] | [17] | [18] | [19]
inactive: all other assays above

CCCc1ncc(C[n+]2ccccc2C)c(N)n1
not listed: [14] | [15] | [16] | [17] | [18] | [19]
inactive: all other assays above

CCOc1cc(OCC)c(C(=O)CCC(=O)O)cc1OCC
not listed: [15] | [16] | [17] | [18] | [19]
inactive: all other assays above

COc1ccc(C(=O)c2ccccc2)c(O)c1
not listed: [14] | [15] | [16] | [17] | [18] | [19]
inactive: all other assays above

CCN(CC)CCNC(=O)c1cc(Br)c(N)cc1OC
not listed: [14] | [15] | [16] | [17] | [18] | [19]
inactive: all other assays above

CC[N+](C)(CC)CCOC(=O)C(O)(c1ccccc1)C1CCCCC1 (configuration not stated)
not listed: [15] | [16] | [17] | [18] | [19]
inactive: all other assays above

Cc1cccc(C)c1NC(=O)CN1CCCC1
not listed: [15] | [16] | [17] | [18] | [19]
inactive: all other assays above

NC(N)=NCc1cccc(I)c1
inactive: [15] | [16] | [1] | [17] | [18] | [19]

COc1ccc(/C=N/NC(=O)c2ccncc2)cc1OC
not listed: [15] | [16] | [17] | [18] | [19]
inactive: all other assays above

CC(C)NCC(O)c1ccc2ccccc2c1 (configuration not stated)
not listed: [14] | [15] | [16] | [17] | [18] | [19]
inactive: all other assays above

CCCCCCCC/C=C\CCCCCCCCN
not listed: [15] | [16] | [17] | [18] | [19]
inactive: all other assays above

CCC(Cc1c(I)cc(I)c(N)c1I)C(=O)O (configuration not stated)
not listed: [15] | [16] | [17] | [18] | [19]
inactive: all other assays above

O=C1C(O)=C(O)C(=O)C(O)=C1O
not listed: [15] | [16] | [17] | [18] | [19]
inactive: all other assays above
